PubChem BioAssay AID1159580 (chemical genetic matrix, 2015)
“And” between values parts separate entries of the source, which are not always exact repeats. Equal values may be shown once. About 2,000 (36%) of roughly 5,500 compounds were called active. Roughly 18% stayed inconclusive and do not appear here. No stated cut-off is given here; in the data, active means normalized growth mostly below about 0.91 (no sharp cut-off); inconclusive means no clear call, values can overlap the other calls; inactive means mostly above about 0.92. The list shows a part of the results.

Assay: chemical genetic growth profiling, strain panel (AID 1159580);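 further: tested at 20 µM; growth read once vehicle control cultures reached saturation at 30 °C; 1 = growth at the plate median or of vehicle wells; lower values mean less growth of the strain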
Conditions: S. cerevisiae deletion strains, growth OD

Measured: normalized growth

CNC(=O)O/N=C(\C)SC
inactive: locus YAL013W, strain DEP1, hits give low values 1 | locus YAL021C, strain ccr4, hits give low values 0.987 | locus YAL026C, strain drs2, hits give low values 1 | locus YAL030W, strain snc1, hits give low values 1.01 | locus YBL061C, strain skt5, hits give low values 1 | locus YBR009C, strain hhf1, hits give low values 1.01 | locus YBR021W, strain FUR4, hits give low values 1.03 | locus YBR023C, strain chs3, hits give low values 1 | locus YBR171W, strain sec66, hits give low values 1 | locus YBR229C, strain ROT2, hits give low values 1.01 | locus YBR231C, strain swc5, hits give low values 1 | locus YBR279W, strain paf1, hits give low values 0.999 | locus YCL011C, strain gbp2, hits give low values 1.01 | locus YCL016C, strain dcc1, hits give low values 0.998 | locus YCL029C, strain bik1, hits give low values 0.983 | locus YCL061C, strain MRC1, hits give low values 1 | locus YCL069W, strain vba3, hits give low values 1 | locus YCR088W, strain abp1, hits give low values 1 | locus YDL005C, strain med2, hits give low values 1 | locus YDL035C, strain GPR1, hits give low values 1.02 | locus YDL040C, strain nat1, hits give low values 0.999 | locus YDL074C, strain BRE1, hits give low values 1.07 | locus YDL101C, strain DUN1, hits give low values 1.02 | locus YDL134C, strain PPH21, hits give low values 1.01 | locus YDL185W, strain tfp1, hits give low values 0.988 | locus YDL192W, strain arf1, hits give low values 0.981 | locus YDR001C, strain nth1, hits give low values 1 | locus YDR069C, strain doa4, hits give low values 1 | locus YDR101C, strain arx1, hits give low values 0.983 | locus YDR137W, strain rgp1, hits give low values 1.01 | locus YDR150W, strain NUM1, hits give low values 1.01 | locus YDR159W, strain sac3, hits give low values 1 | locus YDR162C, strain NBP2, hits give low values 0.987 | locus YDR195W, strain ref2 0.971 | locus YDR297W, strain sur2, hits give low values 1.02 | locus YDR318W, strain mcm21, hits give low values 0.994 | locus YDR334W, strain swr1, hits give low values 0.999 | locus YDR335W, strain msn5, hits give low values 0.997 | locus YDR388W, hits give low values 0.984 | locus YDR392W, strain spt3, hits give low values 1 | locus YDR502C, strain sam2, hits give low values 0.993 | locus YEL003W, strain gim4, hits give low values 1 | locus YEL037C, strain rad23, hits give low values 1 | locus YEL061C, strain CIN8 (second series), hits give low values 1 | locus YEL061C, strain CIN8, hits give low values 1.01 | locus YER015W, strain faa2, hits give low values 0.982 | locus YER016W, strain bim1, hits give low values 1 | locus YER110C, hits give low values 0.977 | locus YER111C, strain swi4, hits give low values 0.996 | locus YER155C, strain BEM2 (second series), hits give low values 1.01 | locus YER155C, strain BEM2, hits give low values 1.01 | locus YER167W, strain BCK2, hits give low values 0.993 | locus YFR010W, strain ubp6, hits give low values 0.997 | locus YGL078C, strain dbp3, hits give low values 0.98 | locus YGL086W, strain mad1, hits give low values 0.984 | locus YGL167C, strain pmr1, hits give low values 0.996 | locus YGL173C, strain kem1, hits give low values 0.991 | locus YGL227W, strain vid30, hits give low values 1.01 | locus YGL240W, strain doc1, hits give low values 0.987 | locus YGL248W, strain PDE1, hits give low values 1.04 | locus YGL253W, strain hxk2, hits give low values 0.998 | locus YGR078C, strain PAC10, hits give low values 1 | locus YGR135W, strain pre9, hits give low values 0.998 | locus YGR229C, strain SMI1, hits give low values 1.03 | locus YGR252W, strain gcn5, hits give low values 0.986 | locus YHR013C, strain ard1, hits give low values 0.998 | locus YHR027C, strain rpn1, hits give low values 0.989 | locus YHR030C, strain SLT2, hits give low values 0.988 and 1.07 | locus YHR079C, strain IRE1 (second series), hits give low values 0.993 | locus YHR079C, strain IRE1, hits give low values 1.05 | locus YHR094C, strain hxt1, hits give low values 0.983 | locus YHR129C, strain ARP1, hits give low values 1.01 | locus YHR142W, strain chs7, hits give low values 1.01 | locus YHR200W, strain rpn10, hits give low values 0.99 | locus YIL066C, strain RNR3, hits give low values 1.03 | locus YIL073C, strain SPO22, hits give low values 0.995 | locus YIL125W, strain kgd1, hits give low values 0.986 | locus YIR030C, strain dcg1, hits give low values 0.98 | locus YJL092W, strain hpr5, hits give low values 0.996 | locus YJL095W, strain BCK1 (second series), hits give low values 0.996 | locus YJL095W, strain BCK1, hits give low values 1.01 and 1.04 | locus YJL115W, strain asf1, hits give low values 1 | locus YJL129C, strain trk1, hits give low values 1.01 | locus YJL134W, strain LCB3, hits give low values 1.02 | locus YJL154C, strain vps35, hits give low values 0.999 | locus YJL164C, strain tpk1, hits give low values 1 | locus YJL166W, strain qcr8, hits give low values 1 | locus YJL168C, strain set2, hits give low values 0.989 | locus YJL187C, strain SWE1 (second series), hits give low values 1.01 | locus YJL187C, strain SWE1, hits give low values 1.02 | locus YJR043C, strain POL32, hits give low values 1.01 | locus YJR066W, strain TOR1, hits give low values 0.988
